In PubChem BioAssay AID1259415 (National Center for Advancing Translational Sciences (NCATS), 2018) one finds activity change, negative = inhibition data, which are given here for 90 compounds.

Values joined by “and” are separate entries in the source; they are usually repeats but may differ in a detail not shown here. Equal entries are not always repeated. The campaign covered roughly 410,000 compounds. About 18,000 (4.4%) were called active. Roughly 7% stayed inconclusive and do not appear here. This is one part of a sample in which actives are shown more often than they occur. Unmarked numbers belong to inactive results. Rule as the data show it: active = activity change below about -60%; inconclusive = no clear call, values can overlap the other calls; inactive = above about -39%.
% is scaled to controls: 0 for no effect and ±100 for the full control effect.

This assay is described as follows: qHTS Assay for inhibitors of the human cytomegalovirus (HCMV). The conditions noted are these: HFF cells, HCMV-luciferase reporter, 72 h; at 57.5 µM; active compounds read low. The method, boiled down: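 Inhibition of viral replication was scored as loss of reporter luminescence in HFFs infected with HCMV-luciferase (MOI 1 PFU/cell) for 72 h; compounds tested at 2 doses, normalized to buffer and Salinomycin controls.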
For orientation: qHTS replaces the single test concentration by a dilution series.
Consider `COc1ccc(Cl)cc1N(C)C(=O)c1cc2c(=O)oc3ccc(C)cc3c2s1`, for which the activity change, negative = inhibition was -13.9%.

For the compound `COc1ccc(NC(=O)C2CCN(c3ccc(Sc4ccc(C)cc4)nn3)CC2)c(OC)c1`, the activity change, negative = inhibition is 11.3%.

Take `COc1ccc(S(=O)(=O)NCc2cccn2Cc2cccc(C)c2)cc1`: the activity change, negative = inhibition was -4.02%.

For `CC/C(C)=N/Nc1nc2sc3c(c2c(=O)[nH]1)CC(C)(C)OC3`, the activity change, negative = inhibition is -10.6%.

For the compound `Cn1c(/C(C#N)=C2/CCCCCN2)nc2ccccc21`, the activity change, negative = inhibition was -40%.

In the case of `CC(=O)Nc1cc(-c2ccc(N3CCN(C)CC3)cc2)cn2c(-c3cccc(C(=O)N(C)C)c3)cnc12`, the activity change, negative = inhibition was 8.54%.

Regarding `Cc1cccc(N(Cc2ccccc2)C(=O)c2ccccc2F)c1`, the activity change, negative = inhibition was 1.73%.

For `COc1cc(OC)c(OC)cc1/C=C/c1nc2cc3ccccc3cc2c(=O)n1-c1ccc(F)c(Cl)c1`, the activity change, negative = inhibition was 11%.

For the compound `Cc1cc(NC(=O)CSCc2ccccc2C)no1`, the activity change, negative = inhibition is -34.5%.

Take `COCn1c(C(O)c2ccccc2)cc2ccccc21` (stereo not given): the activity change, negative = inhibition was 3.56%.

As to `CC(=O)CC[C@@H](C)O[C@@H]1OC(C)[C@H](O)CC1O` (stereo not given in full), the activity change, negative = inhibition was -66.6% (active).

Turning to `Cc1ccsc1C(=O)NNC(=O)COc1ccc(Br)cc1`, the activity change, negative = inhibition was -16.1%.

For `CC(C)(C)CC(C)(C)NCC(O)COCCOc1ccc(Br)cc1` (stereo not given), the activity change, negative = inhibition was -100% (active).

In the case of `CCOC(=O)c1cc2c(=O)n3ccccc3nc2n(Cc2ccco2)c1=NC(=O)c1ccc(F)cc1`, the activity change, negative = inhibition was -0.814%.

As to `CCc1ccc(CNCc2c(C(=O)O)n(Cc3ccc(F)cc3Cl)c3cc(OC)ccc23)cc1`, the activity change, negative = inhibition was 15.2%.

Consider `COc1ccccc1OC(C)C(=O)Nc1ccc(S(=O)(=O)Nc2nccs2)cc1` (stereo not given), for which the activity change, negative = inhibition was -71.4% (active).

Regarding `Cc1cc(C)c2oc(C(=O)Nc3ccc(S(=O)(=O)N4CCCCCC4)cc3)cc(=O)c2c1`, the activity change, negative = inhibition was -9.78%.

As for `Cc1cc(C)nc(NC(=O)Nc2ccccc2C(F)(F)F)n1`, the activity change, negative = inhibition is -62.1% (active).

`CC(C)c1nccn1S(=O)(=O)c1cc([N+](=O)[O-])ccc1Cl`: the activity change, negative = inhibition is -7.9%.

`N#Cc1cccc(NC(=O)COC(=O)c2ccccc2C(=O)c2ccc(Cl)c([N+](=O)[O-])c2)c1`: the activity change, negative = inhibition was -99.2% (active).

For `CSc1nc(N(C)NC(=O)c2cccc(C)c2)c2ccccc2n1`, the activity change, negative = inhibition was -87.3% (active).

`NC(=O)c1ccc(Nc2ccc3c(c2)CCC3)c([N+](=O)[O-])c1`: the activity change, negative = inhibition was -8.76%.

With `O=C(CSc1ncc(CO)n1Cc1ccc(Cl)cc1)NCc1ccc(F)cc1`, the activity change, negative = inhibition was 0.963%.

`CCc1ccc(C(=O)NNC(=O)C2CCN(c3ncnc4sc(C)c(C)c34)CC2)cc1`: the activity change, negative = inhibition was -65.2% (active).

Turning to `COc1ccc(OC)c(NC(=O)CSC2=Nc3ccccc3C3=NC(CC(=O)NCCc4ccccc4)C(=O)N23)c1` (stereo not given), the activity change, negative = inhibition was 3.26%.

Turning to `CC(C)c1nc2sc3c(c2c(=O)n1N)CC(C)(C)OC3`, the activity change, negative = inhibition is -18.9%.

As for `Cc1cc2cc3n(c2nn1)N=C(Cl)CC3`, the activity change, negative = inhibition was -74.2% (active).

In the case of `O=c1c2ccccc2nc2n1C(CSc1ccc(Cl)cc1)CN2` (stereo not given), the activity change, negative = inhibition is 59.6%.

For the compound `Cn1c(-c2ccccc2)c[n+]2c1CCCCC2`, the activity change, negative = inhibition was -28.9%.

Consider `Cc1cc(NC(=O)c2cc(-c3cccs3)on2)nn1Cc1ccc(Cl)cc1`, for which the activity change, negative = inhibition is -28.3%.

As to `COc1ccc(OC)c(NC(=O)/C=C/c2ccc(C)o2)c1`, the activity change, negative = inhibition is 33%.

Consider `COc1cccc(NC(=O)CN2C(=O)c3ccccc3Sc3ncccc32)c1`, for which the activity change, negative = inhibition was 35.8%.

As for `CCOC(=O)c1ccc(NC(=O)c2csc3c2CCCCC3)cc1`, the activity change, negative = inhibition was 26.3%.

With `CN(C(=O)CN1C(=O)S/C(=C\c2ccccc2F)C1=O)C1CCS(=O)(=O)C1` (stereo not given), the activity change, negative = inhibition was -18.9%.

Take `NC1=NC(=O)C(Cc2cccc(Cl)c2)S1` (stereo not given): the activity change, negative = inhibition is 4.67%.

Turning to `CCC1CCC2(CC1)NC(=O)N(CC(=O)Nc1ccc(OC)cc1)C2=O` (stereo not given), the activity change, negative = inhibition is -8.02%.

As for `Cc1ccccc1CSCCNC(=O)C1CCN(S(=O)(=O)Cc2ccccc2)CC1`, the activity change, negative = inhibition was -4.14%.

In the case of `COc1ccc2c(c1)c(=Cc1ccc(N(C)C)cc1)c1cc(-c3ccccc3)[n+](C)n12`, the activity change, negative = inhibition was -99.1% (active).

Consider `CCCS(=O)(=O)N1CCC(n2c(C(F)(F)F)nc3cccnc32)CC1`, for which the activity change, negative = inhibition is -21.7%.

With `COC(=O)c1ccc(NC(=O)CSc2n[nH]c(-c3ccccc3)n2)cc1`, the activity change, negative = inhibition is 16.1%.

On to `COc1cccc(C(=O)NC2(C(F)(F)F)C(=O)Nc3c2c(=O)[nH]c(=O)n3-c2ccc(C)cc2)c1` (stereo not given), for which the activity change, negative = inhibition is 23.5%.

`CCOC(=O)c1ccc(NC2=CC(c3ccc(OCC)cc3)N(c3ccc(C(=O)OCC)cc3)C2=O)cc1` (stereo not given): the activity change, negative = inhibition was 18.7%.

For `COc1ccc(CNC(=O)COCc2cc(-c3cccs3)on2)cc1OC`, the activity change, negative = inhibition was -28.2%.

With `Cc1cc2oc(=O)cc(CN(C)Cc3ccc(OC(F)F)cc3)c2cc1Cl`, the activity change, negative = inhibition was 26.8%.

In the case of `N#C/C(=C/c1cccc([N+](=O)[O-])c1)c1nnc2n1CCCCC2`, the activity change, negative = inhibition is -95.5% (active).

As for `Cc1ccccc1OCCOc1ccc([N+](=O)[O-])cc1/C=N/n1cnnc1`, the activity change, negative = inhibition was -98.2% (active).

Regarding `CCN1CCN(c2nc(Nc3cc(OC)ccc3OC)nc(Nc3cc(OC)ccc3OC)n2)CC1`, the activity change, negative = inhibition was -64.4% (active).

With `Cc1cc(=O)oc(C)c1C(=O)Nc1cnc2ccccc2c1`, the activity change, negative = inhibition was 38.4%.

Take `CC1Oc2ccccc2N(Cc2cccnc2)C1=O` (stereo not given): the activity change, negative = inhibition was 49.3%.

Regarding `CN(C(=O)CCNC(=O)Cn1ccc2ccccc2c1=O)c1ccc(Br)cc1`, the activity change, negative = inhibition was 9.17%.

On to `O=C(CCl)Nc1ccc(Sc2ccc(NC(=O)CCl)cc2)cc1`, for which the activity change, negative = inhibition was -97.1% (active).

Turning to `Cc1ccc(NC(=O)c2ccc(CN3CC(=O)N4CCCCC4C3=O)cc2)c(Cl)c1` (stereo not given), the activity change, negative = inhibition is 48%.

With `Cc1cc(Cl)c(S(=O)(=O)N(C)C)cc1OCC(N)=O`, the activity change, negative = inhibition is 12.2%.

Turning to `CCOc1ccc(NC(=O)c2c(NCc3cccc(OC)c3OC)sc3c2CCC3)cc1`, the activity change, negative = inhibition is 13%.

As to `O=c1nc(N/N=C/c2ccco2)cn[nH]1`, the activity change, negative = inhibition is -3.52%.

As to `COC1C(O)C(C)OC(OC2CCC3(C=O)C(CCC4C3CCC3(C)C(C5=CC(=O)OC5)CCC43O)C2)C1O` (stereo not given), the activity change, negative = inhibition is -106% (active).

With `Cc1ccc(C)c(NC(=O)CSC2=Nc3ccccc3N=C(c3ccc(F)cc3)C2)c1`, the activity change, negative = inhibition was 22.5%.

In the case of `CCOC(=O)c1ccc(NC(=O)CC2C(=O)N(c3ccccc3)C(=O)N2Cc2cccs2)cc1` (stereo not given), the activity change, negative = inhibition is 16.8%.

As for `N#C/C(=C(\O)C(F)(F)F)c1nnc2n1CCCCC2`, the activity change, negative = inhibition was -0.374%.

For `CCCN(CCC)CCNC(=O)Cn1cnc2sc(C)c(S(=O)(=O)N3CCC(C)CC3)c2c1=O`, the activity change, negative = inhibition was 3.59%.

As for `O=C(NCc1ccccc1Cl)c1cccn1-c1nnc(N2CCCCC2)s1`, the activity change, negative = inhibition was 0%.

`COc1ccccc1CCNC(=O)c1cccn1-c1nnc(N2CCCCC2)s1`: the activity change, negative = inhibition is -14.3%.

Regarding `COc1ccc(-c2cc(C(=O)NCc3cc(OC)c(OC)c(OC)c3)[nH]n2)cc1`, the activity change, negative = inhibition is 3.93%.

Regarding `Cc1c(Cl)cccc1NC(=O)C1CCCN(C(=O)c2cnn(-c3ccccc3)c2-n2cccc2)C1` (stereo not given), the activity change, negative = inhibition is -29.6%.

For the compound `Cc1cc(C(=O)NC2CC(C)(C)Cc3c2cnn3-c2ccccc2)n[nH]1` (stereo not given), the activity change, negative = inhibition was -4.62%.

As for `O=C(CC(O)(C(F)(F)F)C(F)(F)F)Nc1ccc(Cl)c(Cl)c1`, the activity change, negative = inhibition was -103% (active).

As to `Cc1cccc(NC(=O)N2CCCCCC2)c1C`, the activity change, negative = inhibition is 57.9%.

`CCCCN(CC)C(=O)CN(C)S(=O)(=O)c1cccc2nsnc12`: the activity change, negative = inhibition is 0.246%.

In the case of `CCCCCCCCN1C(=O)[C@H](CC(=O)NCc2cccc3ccccc23)C[C@@]2(C(=O)OC)CCCCC=C12`, the activity change, negative = inhibition is 11.4%.

Take `CC(=O)N1CCc2cc(Br)cc(S(=O)(=O)CCC(=O)NCCc3ccc(Cl)cc3)c21`: the activity change, negative = inhibition was -23.8%.

`COc1ccc(C(=O)Oc2cc(/C=N/NS(=O)(=O)c3ccc(C)cc3)ccc2OC)cc1`: the activity change, negative = inhibition was -102% (active).

Take `CCCNC(=O)N1CCC2(CC1)CN(C(=O)CN1CCOCC1)[C@H](CO)c1[nH]c3cc(OC)ccc3c12`: the activity change, negative = inhibition is 0.475%.

On to `O=C(Nc1ccc(Br)cc1)c1ccc(Br)c(S(=O)(=O)NCc2ccccc2)c1`, for which the activity change, negative = inhibition was -106% (active).

`Cc1cc(C)cc(NS(=O)(=O)c2ccc(-c3cc(C)no3)s2)c1`: the activity change, negative = inhibition was 0%.

As for `CC(=O)c1ccc(N2CCN(C3C(=O)c4ccccc4N3C(C)=O)CC2)cc1` (stereo not given), the activity change, negative = inhibition was 0%.

On to `CCCCNC(=O)CN1C(=O)NC(Cc2ccccc2)(Cc2ccccc2)C1=O`, for which the activity change, negative = inhibition was -14.4%.

For the compound `O=C(C[C@H]1CC[C@H]2[C@@H](COC[C@H](O)CN2C(=O)c2ccccn2)O1)N1CCN(c2ccccc2)CC1`, the activity change, negative = inhibition was -65.2% (active).

On to `CCOC(=O)c1scc(-c2ccccc2)c1S(=O)(=O)Nc1ccccc1F`, for which the activity change, negative = inhibition was -9.83%.

On to `COc1ccccc1NC(=O)c1cc(C2CC2)nc2c1c(C)nn2-c1ccc(C)cc1`, for which the activity change, negative = inhibition was 16.5%.

For the compound `CCCc1cc(=O)oc2c(C)c(O)c(CN3CCCCC3)cc12`, the activity change, negative = inhibition was -20.3%.

On to `CCOc1ccccc1CNC(=O)Nc1cn(CC(C)C)c(=O)c2ccccc12`, for which the activity change, negative = inhibition was -2.27%.

On to `O=C1NC(Cc2ccccc2)c2nc3ccc(Br)cc3c(=O)n2-c2cc3ccccc3cc21` (stereo not given), for which the activity change, negative = inhibition is 17%.

Consider `O=C(C[n+]1cc(-c2ccc(Cl)c(Cl)c2)n2c1CCC2)c1cccs1`, for which the activity change, negative = inhibition is -37.8%.

In the case of `C[C@H](CO)N1C[C@H](C)[C@H](CN(C)CC2CC2)Oc2ccc(NC(=O)CCN3CCOCC3)cc2C1=O`, the activity change, negative = inhibition is -26.7%.

`CCOC(=O)Nc1ccc2c(c1)N(C(=O)CN1CCN3CCCC3C1)c1ccccc1CC2` (stereo not given): the activity change, negative = inhibition is 74.9%.

`CCC(=O)N1CCc2cc(S(=O)(=O)NC(C(=O)N3CCc4ccccc4C3)C(C)C)ccc21` (stereo not given): the activity change, negative = inhibition is -14.7%.

As to `O=C(N/N=C/c1ccccn1)c1cccc(NC(=O)c2ccc(Cl)cc2)c1`, the activity change, negative = inhibition was -69.8% (active).

In the case of `COc1cc(/C=C/CNC[C@H]2O[C@@H](n3cnc(C(N)=O)n3)[C@H](O)[C@@H]2O)ccc1O`, the activity change, negative = inhibition was -3.95%.

With `Cc1cccc(N2CCN(C(=O)COCc3cc(-c4ccc5c(c4)OCO5)on3)CC2)c1C`, the activity change, negative = inhibition is 10.8% and 0.0657%.

`C=CCC(C(=O)c1ccccc1)[N+](C)(C)CC=C` (stereo not given): the activity change, negative = inhibition was 12.4%.
